Molecules are shown by their SMILES. In all, about 3,300 compounds went through this assay and about 1,400 (42%) were called active. The set was probably picked from earlier hits. These entries were drawn from the full list. Values without a mark were called inactive.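 Rule for the calls: active = mean inhibition across replicates above the hit cutoff derived for the earlier primary screen (cut at about 22% in these data); inactive = the rest.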

The text below walks through data of PubChem BioAssay AID687036 (The Scripps Research Institute Molecular Screening Center, 2013).

For this experiment, the target named is Protein arginine N-methyltransferase 1 (Homo sapiens) (UniProt Q99873). Nature of the experiment: human PRMT1 activity-probe blockers, retest – biochemical, fluorescence polarization, triplicate, confirmation (AID 687036). To be noted: recombinant His-PRMT1, activity-based probe fluorescence polarization; at 2.79 µM; stronger effect = higher value.
Sequence of Protein arginine N-methyltransferase 1 (Homo sapiens) (Q99873 whole entry, looked up): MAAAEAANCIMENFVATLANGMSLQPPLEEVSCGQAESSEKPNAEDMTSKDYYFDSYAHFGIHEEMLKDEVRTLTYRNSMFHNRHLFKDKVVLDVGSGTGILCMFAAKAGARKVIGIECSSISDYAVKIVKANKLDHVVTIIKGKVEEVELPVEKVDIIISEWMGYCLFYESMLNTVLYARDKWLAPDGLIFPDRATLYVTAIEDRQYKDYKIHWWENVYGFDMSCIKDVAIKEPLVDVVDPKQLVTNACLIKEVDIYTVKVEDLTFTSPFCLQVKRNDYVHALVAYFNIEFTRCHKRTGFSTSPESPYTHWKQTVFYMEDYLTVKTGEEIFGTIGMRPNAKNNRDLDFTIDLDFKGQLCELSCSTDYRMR
Turning to `O=C(Nc1ccccc1)c1nnsc1S(=O)(=O)c1ccc(Cl)cc1`, the inhibition is 79.7% (active).

On to `CCOC(=O)N1C(=O)C[C@](Sc2ccc(C)cc2)(C(=O)OC)[C@H]1c1ccccc1`, for which the inhibition is 60.5% (active).

With `N#CC1=C(N)Oc2[nH]c(=S)[nH]c(=O)c2C12C(=O)Nc1ccccc12` (stereo unspecified), the inhibition was 66.4% (active).

In the case of `Nc1c(C(=O)c2cccs2)sc2nsc(SCCN3CCCCC3)c12`, the inhibition was -5.21%.

Turning to `Cc1ccc(NC(=O)c2cc(-c3ccc(C)o3)nc3ccccc23)nc1`, the inhibition was 10.3%.

Turning to `Cc1ccc(-c2nn(-c3ccccc3)cc2/C=C2\SC(=S)N(CCCCCC(=O)O)C2=O)o1`, the inhibition is 18.1%.

On to `Cc1cccc(NC(=O)c2nc(S(=O)(=O)Cc3ccccc3)ncc2Cl)c1`, for which the inhibition was 16.1%.

`OCCN1CCN(C(=S)c2ccc(-c3ccccc3)cc2)CC1`: the inhibition was 61.8% (active).

`Fc1ccc(COc2cccc(-c3n[nH]c(=S)o3)c2)cc1`: the inhibition was 14.3%.

`Cc1cccc(N2CCN(C(=O)/C=C/c3ccco3)CC2)c1C`: the inhibition was 7.17%.

Consider `CN(C)c1ccc(Nc2c3c4c(cccc4n(C)c2=O)C(=O)c2ccccc2-3)cc1`, for which the inhibition was 1.6%.

Take `COc1ccc(-c2cc3c(c4c2ccn4C)C2CCC3C2)cn1` (stereo unspecified): the inhibition was -5.46%.

As for `Cc1cc(=O)[nH]c(=S)[nH]1`, the inhibition was -4.44%.

`N#CC1=C(N)Oc2c(sc3ccccc23)C1c1ccco1` (stereo unspecified): the inhibition was 28.5% (active).

In the case of `COc1ccc(NC(=O)c2ccc(C#CC(C)(C)O)cc2)cc1`, the inhibition was 3.21%.

In the case of `CSc1c(SCc2ccccc2)cnn(Cc2ccccc2)c1=O`, the inhibition is 18.4%.

Consider `CCc1ccc(NC2Nc3cc(C)nn3S2)cc1` (stereo unspecified), for which the inhibition is 6.49%.

Turning to `c1ccc(CN2CCC(N=C3NN=C(c4ccc5c(c4)OCCO5)CS3)CC2)cc1`, the inhibition is 27.8% (active).

Regarding `CCOc1cccc(/C=N/N2C(=O)CSC2=S)c1O`, the inhibition is 83.2% (active).

Take `Cc1sc2nc(SCC(=O)c3ccc(O)c(O)c3)n(Cc3ccco3)c(=O)c2c1C`: the inhibition is 2.72%.

On to `CCOC(=O)c1cc2n(c1N)-c1ccccc1C2=O`, for which the inhibition is 116% (active).

Consider `Cc1cc2nc(-c3ccco3)c(Cc3cccc(F)c3)n2c(C)c1Br`, for which the inhibition was 20.8%.

`COc1ccc(NC2=CC(=S)NC(C)(C)C2)cc1`: the inhibition is -3.18%.

With `Cc1c(NC(=O)/C=C/C(=O)O)cccc1[N+](=O)[O-]`, the inhibition was 4.54%.

As for `CC(=O)N1CCN(C(=O)c2cc(-c3ccc(C)o3)nc3ccccc23)CC1`, the inhibition was 13%.

`NC(=O)C1(N2CCCCC2)CCN(C2CC(=O)N(Cc3ccc(N4CCCC4=O)cc3)C2=O)CC1` (stereo unspecified): the inhibition was 2.57%.
